This note sets out measurements from PubChem BioAssay (NCI).

The panel holds about 83,000 compounds, 20% with a hit somewhere; the sample as a whole holds those more often.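 Growth was measured after 48 h exposure to one concentration of compound in 96-well plates. Values under 10 count as active.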 Unmarked numbers belong to inactive results. Active and inactive are the calls of the source.

This assay concerns HL-60(TB) leukemia. The experiment in a line: NCI-60 one-dose screen, 48 h (100 = growth as untreated, 0 = no growth, -100 = all killed). As to conditions: 10 µM unless noted.

On to `COc1ccc(S(=O)(=O)Nc2cc(/C=C\c3cc(OC)c(OC)c(OC)c3)ccc2OC)cc1`, for which the growth was -31.6% (active). In the case of `COC(=O)C1Cc2ccccc2CN1C(=O)c1ccc2c(c1)Cc1ccccc1-2` (configuration not stated) it was 13.4% [50 µM]. Consider `Clc1ccc(Nc2nnc(CNc3ccccc3)c3ccccc23)cc1`, for which the growth was -13.4% (active). Turning to `O=C(N/N=C\c1ccccc1O)C1CC1`, the growth is 101%. In the case of `CC(=O)c1cc(C(=O)c2ccc3c(c2)Sc2ccccc2N3)c2c(C)cc(C)cn12`, the growth was -12.6% (active). In the case of `Cc1ccc(Nc2cc(C)nc(NCCCNc3ccnc4cc(Cl)ccc34)n2)cc1`, the growth is -73% (active). In the case of `Cc1ccc(S(=O)(=O)N(CC[C@@H]2C[C@H]2c2cc3ccccc3o2)C(=O)NC2CCCCC2)cc1`, the growth is 105%.

Regarding `COc1ccc(-c2csc(NC(=O)c3cc(O)c(O)c(O)c3)n2)cc1`, the growth was 62.4%. Next, `CNC(=O)OC1C(O[C@H]2C[C@H]3[C@@H]4CC=C5C[C@@H](O)CC[C@]5(C)[C@H]4CC[C@]3(C)[C@H]2[C@H](C)C(=O)CCC(C)C)OCC(O)C1OC1OCC(O)C(O)C1OC(=O)c1ccc(OC)cc1` (some centres not stated): -12.1% (active); `COc1ccc(/C=C2/CN(CCC#N)C/C(=C\c3ccc(OC)cc3)C2=O)cc1`: 13.6%. In the case of `COc1ccc2c(c1)O/C(=C/c1ccc(OCC(=O)Nc3ccc(S(N)(=O)=O)cc3)cc1)C2=O`, the growth was 89.5%.

Take `CO[C@H]1CC(O[C@@H]2/C(C)=C/C[C@@H]3C[C@@H](C[C@]4(CC[C@H](C)[C@@H](C5CCCCC5)O4)O3)OC(=O)[C@@H]3C=C(C)/C(=N/O)[C@H]4OC/C(=C\C=C\[C@@H]2C)[C@]43O)O[C@@H](C)C1O` (some centres not stated): the growth is -48.7% (active).
